According to the supplement of paper PMC4022240:
± gives the standard deviation.

T1: HaloTag-ATRX ADD domain (163-292)
T1 chain: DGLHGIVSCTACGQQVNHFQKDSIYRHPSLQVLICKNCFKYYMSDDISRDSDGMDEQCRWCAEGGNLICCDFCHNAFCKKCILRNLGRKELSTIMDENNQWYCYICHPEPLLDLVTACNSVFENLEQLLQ


Biological target: T1, HaloTag-ATRX ADD domain (163-292)
Assay: peptide microarray binding signal (635 nm), min-max normalized on array (fraction of array maximum); higher = stronger binding
Conditions: peptide region: Unmod H2B variant; binder concentration: 50 nM
Summary of the method: (§1)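 Arrays carried histone 13-mer peptide–cellulose conjugates printed in triplicate on nitrocellulose alongside a Cy3 tracer. After overnight blocking at 4°C, they were incubated for 1 h at 4°C with biotin-labelled HaloTag reader fusions (10 nM to 1 μM) plus streptavidin-Alexa Fluor 647, or with rabbit histone antibodies (1:10,000 to 1:2,000) plus anti-rabbit Alexa 647. Scanning on an Axon GenePix 4000B used 635 nm for signal and 532 nm for misprints. The binding signal reported is each triplicate's mean spot intensity after per-library min-max scaling.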

| Binder | peptide microarray binding signal |
| --- | --- |
| GISSKAMSIMNSF [Unmod H2B variant G I S S K A M S I M N S F] | 0.0103 ± 0.00033 |
| AMGIMNSFVNDIF [Unmod H2B variant A M G I M N S F V N D I F] | 0.0068 ± 0.00037 |
| AMSIMNSFVTDIF [Unmod H2B variant A M S I M N S F V T D I F] | 0.0108 ± 0.0002 |
| NSFVNDIFERIAG [Unmod H2B variant N S F V N D I F E R I A G] | 0.00721 ± 0.00059 |
| NSFVTDIFERIAS [Unmod H2B variant N S F V T D I F E R I A S] | 0.00646 ± 0.0003 |
| DIFERIAGEASRL [Unmod H2B variant D I F E R I A G E A S R L] | 0.0112 ± 0.00018 |
| DIFERIASEASRL [Unmod H2B variant D I F E R I A S E A S R L] | 0.00655 ± 0.00034 |
| IAGEASRLAHYNK [Unmod H2B variant I A G E A S R L A H Y N K] | 0.0147 ± 0.00017 |
| YNKRSTITSREIQ [Unmod H2B variant Y N K R S T I T S R E I Q] | 0.00837 ± 0.00045 |
| YSKRSTISSREIQ [Unmod H2B variant Y S K R S T I S S R E I Q] | 0.01006 ± 2.8e-05 |

Same assay, conditions: peptide region: Unmod H2B variant; binder concentration: 500 nM

| Binder | peptide microarray binding signal |
| --- | --- |
| GISSKAMSIMNSF [Unmod H2B variant G I S S K A M S I M N S F] | 0.0293 ± 0.0012 |
| AMGIMNSFVNDIF [Unmod H2B variant A M G I M N S F V N D I F] | 0.0162 ± 0.0016 |
| AMSIMNSFVTDIF [Unmod H2B variant A M S I M N S F V T D I F] | 0.0253 ± 0.001 |
| NSFVNDIFERIAG [Unmod H2B variant N S F V N D I F E R I A G] | 0.00671 ± 0.00013 |
| NSFVTDIFERIAS [Unmod H2B variant N S F V T D I F E R I A S] | 0.0141 ± 0.00044 |
| DIFERIAGEASRL [Unmod H2B variant D I F E R I A G E A S R L] | 0.0406 ± 0.0012 |
| DIFERIASEASRL [Unmod H2B variant D I F E R I A S E A S R L] | 0.00648 ± 0.00023 |
| IAGEASRLAHYNK [Unmod H2B variant I A G E A S R L A H Y N K] | 0.0384 ± 0.0025 |
| YNKRSTITSREIQ [Unmod H2B variant Y N K R S T I T S R E I Q] | 0.0253 ± 0.0034 |
| YSKRSTISSREIQ [Unmod H2B variant Y S K R S T I S S R E I Q] | 0.0303 ± 0.0022 |

Biological target: HaloTag-ING2 PHD (mouse Ing2 200-280)
Assay: as above
Conditions: peptide region: Unmod H2B variant; binder concentration: 10 nM
Summary of the method: as §1

| Binder | peptide microarray binding signal |
| --- | --- |
| GISSKAMSIMNSF [Unmod H2B variant G I S S K A M S I M N S F] | 0.011 ± 0.0025 |
| AMGIMNSFVNDIF [Unmod H2B variant A M G I M N S F V N D I F] | 0.0083 ± 0.00011 |
| AMSIMNSFVTDIF [Unmod H2B variant A M S I M N S F V T D I F] | 0.01188 ± 7.7e-05 |
| NSFVNDIFERIAG [Unmod H2B variant N S F V N D I F E R I A G] | 0.00364 ± 0.00012 |
| NSFVTDIFERIAS [Unmod H2B variant N S F V T D I F E R I A S] | 0.00483 ± 0.00011 |
| DIFERIAGEASRL [Unmod H2B variant D I F E R I A G E A S R L] | 0.013 ± 0.00037 |
| DIFERIASEASRL [Unmod H2B variant D I F E R I A S E A S R L] | 0.00454 ± 0.00011 |
| IAGEASRLAHYNK [Unmod H2B variant I A G E A S R L A H Y N K] | 0.0361 ± 0.0036 |
| YNKRSTITSREIQ [Unmod H2B variant Y N K R S T I T S R E I Q] | 0.0181 ± 0.00093 |
| YSKRSTISSREIQ [Unmod H2B variant Y S K R S T I S S R E I Q] | 0.0109 ± 0.00062 |

Same assay, conditions: peptide region: Unmod H2B variant; binder concentration: 100 nM

| Binder | peptide microarray binding signal |
| --- | --- |
| GISSKAMSIMNSF [Unmod H2B variant G I S S K A M S I M N S F] | 0.0429 ± 0.016 |
| AMGIMNSFVNDIF [Unmod H2B variant A M G I M N S F V N D I F] | 0.0126 ± 0.00023 |
| AMSIMNSFVTDIF [Unmod H2B variant A M S I M N S F V T D I F] | 0.0239 ± 0.0025 |
| NSFVNDIFERIAG [Unmod H2B variant N S F V N D I F E R I A G] | 0.003827 ± 3.3e-05 |
| NSFVTDIFERIAS [Unmod H2B variant N S F V T D I F E R I A S] | 0.00815 ± 0.00095 |
| DIFERIAGEASRL [Unmod H2B variant D I F E R I A G E A S R L] | 0.0336 ± 0.00077 |
| DIFERIASEASRL [Unmod H2B variant D I F E R I A S E A S R L] | 0.0142 ± 0.0098 |
| IAGEASRLAHYNK [Unmod H2B variant I A G E A S R L A H Y N K] | 0.0742 ± 0.0014 |
| YNKRSTITSREIQ [Unmod H2B variant Y N K R S T I T S R E I Q] | 0.0337 ± 0.0033 |
| YSKRSTISSREIQ [Unmod H2B variant Y S K R S T I S S R E I Q] | 0.0429 ± 0.0047 |

Biological target: anti-H3K4me3 antibody ab8580
Assay: as above
Conditions: peptide region: Unmod H2B variant; binder concentration: 1:2,000 dilution
Summary of the method: as §1

| Binder | peptide microarray binding signal |
| --- | --- |
| GISSKAMSIMNSF [Unmod H2B variant G I S S K A M S I M N S F] | 0.00194 ± 0.00057 |
| AMGIMNSFVNDIF [Unmod H2B variant A M G I M N S F V N D I F] | 0.00362 ± 0.00022 |
| AMSIMNSFVTDIF [Unmod H2B variant A M S I M N S F V T D I F] | 0.00882 ± 0.0011 |
| NSFVNDIFERIAG [Unmod H2B variant N S F V N D I F E R I A G] | 0.00198 ± 0.00015 |
| NSFVTDIFERIAS [Unmod H2B variant N S F V T D I F E R I A S] | 0.00238 ± 0.00045 |
| DIFERIAGEASRL [Unmod H2B variant D I F E R I A G E A S R L] | 0.00406 ± 0.00012 |
| DIFERIASEASRL [Unmod H2B variant D I F E R I A S E A S R L] | 0.000793 ± 2.2e-05 |
| IAGEASRLAHYNK [Unmod H2B variant I A G E A S R L A H Y N K] | 0.00521 ± 0.00045 |
| YNKRSTITSREIQ [Unmod H2B variant Y N K R S T I T S R E I Q] | 0.00293 ± 0.00014 |
| YSKRSTISSREIQ [Unmod H2B variant Y S K R S T I S S R E I Q] | 0.00225 ± 0.00019 |

Same assay, conditions: peptide region: Unmod H2B variant; binder concentration: 1:10,000 dilution

| Binder | peptide microarray binding signal |
| --- | --- |
| GISSKAMSIMNSF [Unmod H2B variant G I S S K A M S I M N S F] | 0.00228 ± 0.00014 |
| AMGIMNSFVNDIF [Unmod H2B variant A M G I M N S F V N D I F] | 0.00548 ± 0.00033 |
| AMSIMNSFVTDIF [Unmod H2B variant A M S I M N S F V T D I F] | 0.0132 ± 0.00021 |
| NSFVNDIFERIAG [Unmod H2B variant N S F V N D I F E R I A G] | 0.002339 ± 2.1e-05 |
| NSFVTDIFERIAS [Unmod H2B variant N S F V T D I F E R I A S] | 0.00308 ± 0.00038 |
| DIFERIAGEASRL [Unmod H2B variant D I F E R I A G E A S R L] | 0.00548 ± 0.00027 |
| DIFERIASEASRL [Unmod H2B variant D I F E R I A S E A S R L] | 0.00177 ± 2.9e-05 |
| IAGEASRLAHYNK [Unmod H2B variant I A G E A S R L A H Y N K] | 0.00633 ± 0.00022 |
| YNKRSTITSREIQ [Unmod H2B variant Y N K R S T I T S R E I Q] | 0.00382 ± 0.00016 |
| YSKRSTISSREIQ [Unmod H2B variant Y S K R S T I S S R E I Q] | 0.00211 ± 6.7e-05 |

Biological target: anti-H3K9me3 antibody ab8898
Assay: as above
Conditions: peptide region: Unmod H2B variant; binder concentration: 1:2,000 dilution
Summary of the method: as §1

| Binder | peptide microarray binding signal |
| --- | --- |
| GISSKAMSIMNSF [Unmod H2B variant G I S S K A M S I M N S F] | 0.000936 ± 5e-05 |
| AMGIMNSFVNDIF [Unmod H2B variant A M G I M N S F V N D I F] | 0.00285 ± 0.0002 |
| AMSIMNSFVTDIF [Unmod H2B variant A M S I M N S F V T D I F] | 0.00523 ± 0.00065 |
| NSFVNDIFERIAG [Unmod H2B variant N S F V N D I F E R I A G] | 0.00074 ± 6.4e-06 |
| NSFVTDIFERIAS [Unmod H2B variant N S F V T D I F E R I A S] | 0.000936 ± 2e-05 |
| DIFERIAGEASRL [Unmod H2B variant D I F E R I A G E A S R L] | 0.00234 ± 0.00013 |
| DIFERIASEASRL [Unmod H2B variant D I F E R I A S E A S R L] | 0.000453 ± 1.5e-05 |
| IAGEASRLAHYNK [Unmod H2B variant I A G E A S R L A H Y N K] | 0.00217 ± 5.9e-05 |
| YNKRSTITSREIQ [Unmod H2B variant Y N K R S T I T S R E I Q] | 0.000936 ± 1.5e-05 |
| YSKRSTISSREIQ [Unmod H2B variant Y S K R S T I S S R E I Q] | 0.00103 ± 2.2e-05 |

Same assay, conditions: peptide region: Unmod H2B variant; binder concentration: 1:10,000 dilution

| Binder | peptide microarray binding signal |
| --- | --- |
| GISSKAMSIMNSF [Unmod H2B variant G I S S K A M S I M N S F] | 0.00144 ± 2.8e-05 |
| AMGIMNSFVNDIF [Unmod H2B variant A M G I M N S F V N D I F] | 0.00311 ± 5.3e-05 |
| AMSIMNSFVTDIF [Unmod H2B variant A M S I M N S F V T D I F] | 0.00571 ± 0.00035 |
| NSFVNDIFERIAG [Unmod H2B variant N S F V N D I F E R I A G] | 0.001614 ± 1.6e-05 |
| NSFVTDIFERIAS [Unmod H2B variant N S F V T D I F E R I A S] | 0.00208 ± 9.6e-05 |
| DIFERIAGEASRL [Unmod H2B variant D I F E R I A G E A S R L] | 0.003113 ± 2.6e-05 |
| DIFERIASEASRL [Unmod H2B variant D I F E R I A S E A S R L] | 0.001211 ± 1.2e-05 |
| IAGEASRLAHYNK [Unmod H2B variant I A G E A S R L A H Y N K] | 0.00259 ± 4.6e-05 |
| YNKRSTITSREIQ [Unmod H2B variant Y N K R S T I T S R E I Q] | 0.00213 ± 7.9e-05 |
| YSKRSTISSREIQ [Unmod H2B variant Y S K R S T I S S R E I Q] | 0.0015 ± 2.5e-05 |
